Test [1] addresses Homeodomain-interacting protein kinase 3 (Homo sapiens) (UniProt Q9H422). The following applies: at 10 µM.
Test [2] addresses T1, Serine/threonine-protein kinase haspin (Homo sapiens) (UniProt Q8TF76).
T1 sequence (whole entry): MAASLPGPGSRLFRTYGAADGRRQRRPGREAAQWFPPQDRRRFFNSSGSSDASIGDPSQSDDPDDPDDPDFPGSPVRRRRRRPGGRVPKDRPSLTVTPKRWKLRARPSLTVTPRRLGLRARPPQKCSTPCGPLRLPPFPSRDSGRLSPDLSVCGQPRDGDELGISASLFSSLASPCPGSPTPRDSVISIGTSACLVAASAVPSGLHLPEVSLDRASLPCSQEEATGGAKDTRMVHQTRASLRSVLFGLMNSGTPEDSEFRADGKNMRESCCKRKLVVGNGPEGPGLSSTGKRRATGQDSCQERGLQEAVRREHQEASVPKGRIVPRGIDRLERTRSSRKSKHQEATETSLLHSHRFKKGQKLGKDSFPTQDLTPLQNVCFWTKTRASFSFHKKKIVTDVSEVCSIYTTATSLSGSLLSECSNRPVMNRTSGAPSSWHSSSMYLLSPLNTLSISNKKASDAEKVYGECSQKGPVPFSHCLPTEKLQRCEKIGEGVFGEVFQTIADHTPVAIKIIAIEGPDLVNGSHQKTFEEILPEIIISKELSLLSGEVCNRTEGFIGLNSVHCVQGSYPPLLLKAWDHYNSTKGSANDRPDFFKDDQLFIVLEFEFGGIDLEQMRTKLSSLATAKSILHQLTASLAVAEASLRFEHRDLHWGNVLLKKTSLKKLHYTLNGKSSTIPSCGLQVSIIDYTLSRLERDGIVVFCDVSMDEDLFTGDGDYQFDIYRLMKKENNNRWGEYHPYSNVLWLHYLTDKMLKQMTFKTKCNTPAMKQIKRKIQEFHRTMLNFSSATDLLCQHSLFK
The following applies: at 1 µM.

For test [3], the target named is T1, Serine/threonine-protein kinase haspin (Homo sapiens). To be noted: at 10 µM.
Test [4] concerns the target Tyrosine-protein kinase HCK (Homo sapiens) (UniProt P08631). The following applies: at 1 µM.
Test [5] has the same target. To be noted: at 10 µM.
Test [6] shares this target. To be noted: at 1 µM. This is another data set of the same source.
The target is the same in test [7]. The following applies: at 10 µM. The source holds these as a separate data set.
For test [8], the target named is Insulin-like growth factor 1 receptor (Homo sapiens) (UniProt P08069). To be noted: at 1 µM.
Test [9] shares this target. The following applies: at 10 µM.
Test [10] addresses T2, Protein kinase C zeta type (Homo sapiens) (UniProt Q05513).
T2 sequence (whole entry): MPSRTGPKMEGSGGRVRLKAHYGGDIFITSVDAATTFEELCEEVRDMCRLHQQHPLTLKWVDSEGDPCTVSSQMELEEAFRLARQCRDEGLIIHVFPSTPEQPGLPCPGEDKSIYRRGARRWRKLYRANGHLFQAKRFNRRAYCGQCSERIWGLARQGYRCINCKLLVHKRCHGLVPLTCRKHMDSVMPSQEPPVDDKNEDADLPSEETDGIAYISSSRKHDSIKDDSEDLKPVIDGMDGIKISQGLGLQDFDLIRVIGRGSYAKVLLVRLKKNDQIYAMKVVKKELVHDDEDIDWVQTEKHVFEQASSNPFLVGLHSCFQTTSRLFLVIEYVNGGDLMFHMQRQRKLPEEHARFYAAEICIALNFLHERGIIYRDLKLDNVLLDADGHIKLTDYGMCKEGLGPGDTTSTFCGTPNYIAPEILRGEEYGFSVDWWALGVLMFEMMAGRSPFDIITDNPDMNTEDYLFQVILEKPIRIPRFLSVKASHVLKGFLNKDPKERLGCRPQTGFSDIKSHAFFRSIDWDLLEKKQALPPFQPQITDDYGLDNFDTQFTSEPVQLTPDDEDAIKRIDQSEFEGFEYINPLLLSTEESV
The following applies: at 10 µM.

Test [11] addresses Protein kinase C eta type (Homo sapiens) (UniProt P24723). To be noted: at 1 µM.
The target is the same in test [12]. The following applies: at 10 µM.
Test [13] concerns the target Protein kinase C theta type (Homo sapiens) (UniProt Q04759). To be noted: at 1 µM.
Test [14] has the same target. The following applies: at 10 µM.
Test [15] concerns the target T3, Protein kinase C iota type (Homo sapiens) (UniProt P41743).
T3 sequence (whole entry): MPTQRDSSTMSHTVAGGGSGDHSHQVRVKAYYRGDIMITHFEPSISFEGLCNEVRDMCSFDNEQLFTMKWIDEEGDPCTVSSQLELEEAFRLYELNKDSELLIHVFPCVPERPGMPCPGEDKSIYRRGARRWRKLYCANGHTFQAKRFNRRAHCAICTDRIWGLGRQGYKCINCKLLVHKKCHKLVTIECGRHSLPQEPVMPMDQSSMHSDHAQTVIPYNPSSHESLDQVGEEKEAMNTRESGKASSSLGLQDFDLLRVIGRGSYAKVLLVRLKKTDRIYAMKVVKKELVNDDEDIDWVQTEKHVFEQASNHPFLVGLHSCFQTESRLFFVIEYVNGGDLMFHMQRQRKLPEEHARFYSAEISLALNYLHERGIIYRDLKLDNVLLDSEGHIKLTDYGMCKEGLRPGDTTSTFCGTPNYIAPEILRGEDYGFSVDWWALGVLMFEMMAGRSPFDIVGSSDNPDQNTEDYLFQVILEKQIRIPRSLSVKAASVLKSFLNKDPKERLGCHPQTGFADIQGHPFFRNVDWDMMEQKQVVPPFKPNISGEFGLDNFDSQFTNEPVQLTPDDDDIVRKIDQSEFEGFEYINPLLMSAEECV
To be noted: at 1 µM.

For test [16], the target named is T3, Protein kinase C iota type (Homo sapiens). To be noted: at 10 µM.
The target in test [17] is T4, Serine/threonine-protein kinase D1 (Homo sapiens) (UniProt Q15139).
T4 sequence (whole entry): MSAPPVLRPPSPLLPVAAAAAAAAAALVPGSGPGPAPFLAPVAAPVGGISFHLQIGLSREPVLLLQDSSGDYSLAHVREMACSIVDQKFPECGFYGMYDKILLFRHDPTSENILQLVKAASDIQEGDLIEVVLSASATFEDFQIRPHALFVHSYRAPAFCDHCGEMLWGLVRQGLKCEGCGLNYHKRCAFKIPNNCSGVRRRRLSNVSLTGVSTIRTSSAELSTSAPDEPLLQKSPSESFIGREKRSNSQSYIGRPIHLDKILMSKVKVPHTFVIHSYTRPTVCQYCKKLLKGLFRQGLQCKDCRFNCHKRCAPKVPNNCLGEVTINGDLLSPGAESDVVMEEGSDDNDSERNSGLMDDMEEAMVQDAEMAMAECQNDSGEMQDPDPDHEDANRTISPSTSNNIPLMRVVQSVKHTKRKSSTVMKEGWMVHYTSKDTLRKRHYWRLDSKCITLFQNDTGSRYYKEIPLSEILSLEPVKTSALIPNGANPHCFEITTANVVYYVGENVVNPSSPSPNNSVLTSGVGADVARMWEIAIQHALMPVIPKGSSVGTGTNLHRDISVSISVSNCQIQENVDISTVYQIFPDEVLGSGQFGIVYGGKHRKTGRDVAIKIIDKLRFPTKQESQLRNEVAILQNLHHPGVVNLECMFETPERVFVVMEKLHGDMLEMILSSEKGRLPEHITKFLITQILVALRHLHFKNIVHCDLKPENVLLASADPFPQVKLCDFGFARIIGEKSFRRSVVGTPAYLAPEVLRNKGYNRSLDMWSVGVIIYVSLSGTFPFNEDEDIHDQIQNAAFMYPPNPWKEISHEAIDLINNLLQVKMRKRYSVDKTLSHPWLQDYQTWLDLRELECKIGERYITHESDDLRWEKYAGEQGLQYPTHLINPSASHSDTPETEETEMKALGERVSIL
To be noted: at 1 µM.

Test [18] deals with T4, Serine/threonine-protein kinase D1 (Homo sapiens). To be noted: at 10 µM.
For test [19], the target named is T5, Serine/threonine-protein kinase D2 (Homo sapiens) (UniProt Q9BZL6).
T5 sequence (whole entry): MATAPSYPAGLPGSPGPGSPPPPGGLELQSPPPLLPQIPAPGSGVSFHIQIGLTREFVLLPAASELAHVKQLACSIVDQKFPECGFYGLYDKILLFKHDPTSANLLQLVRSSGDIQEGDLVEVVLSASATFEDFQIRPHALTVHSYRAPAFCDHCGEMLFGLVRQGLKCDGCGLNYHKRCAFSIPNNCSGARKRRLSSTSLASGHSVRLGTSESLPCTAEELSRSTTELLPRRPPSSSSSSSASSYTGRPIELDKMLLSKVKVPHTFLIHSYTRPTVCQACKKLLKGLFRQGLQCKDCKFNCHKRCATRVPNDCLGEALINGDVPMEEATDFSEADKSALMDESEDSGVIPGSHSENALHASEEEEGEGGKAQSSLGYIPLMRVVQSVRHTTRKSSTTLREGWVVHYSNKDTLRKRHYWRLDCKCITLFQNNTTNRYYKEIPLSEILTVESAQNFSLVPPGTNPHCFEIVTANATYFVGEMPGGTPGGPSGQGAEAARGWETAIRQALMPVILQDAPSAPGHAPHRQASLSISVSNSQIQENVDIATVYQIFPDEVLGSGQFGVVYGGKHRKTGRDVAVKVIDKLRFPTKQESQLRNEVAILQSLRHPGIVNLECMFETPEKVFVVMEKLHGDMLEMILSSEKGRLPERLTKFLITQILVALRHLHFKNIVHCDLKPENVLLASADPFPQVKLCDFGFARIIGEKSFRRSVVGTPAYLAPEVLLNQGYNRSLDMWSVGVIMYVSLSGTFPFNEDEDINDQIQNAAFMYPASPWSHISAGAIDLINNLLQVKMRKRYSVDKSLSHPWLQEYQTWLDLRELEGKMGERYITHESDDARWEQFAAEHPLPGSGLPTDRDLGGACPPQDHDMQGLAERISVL
To be noted: at 1 µM.

For test [20], the target named is T5, Serine/threonine-protein kinase D2 (Homo sapiens). The following applies: at 10 µM.

Sequence of Homeodomain-interacting protein kinase 3 (Homo sapiens) (Q9H422 whole entry, looked up): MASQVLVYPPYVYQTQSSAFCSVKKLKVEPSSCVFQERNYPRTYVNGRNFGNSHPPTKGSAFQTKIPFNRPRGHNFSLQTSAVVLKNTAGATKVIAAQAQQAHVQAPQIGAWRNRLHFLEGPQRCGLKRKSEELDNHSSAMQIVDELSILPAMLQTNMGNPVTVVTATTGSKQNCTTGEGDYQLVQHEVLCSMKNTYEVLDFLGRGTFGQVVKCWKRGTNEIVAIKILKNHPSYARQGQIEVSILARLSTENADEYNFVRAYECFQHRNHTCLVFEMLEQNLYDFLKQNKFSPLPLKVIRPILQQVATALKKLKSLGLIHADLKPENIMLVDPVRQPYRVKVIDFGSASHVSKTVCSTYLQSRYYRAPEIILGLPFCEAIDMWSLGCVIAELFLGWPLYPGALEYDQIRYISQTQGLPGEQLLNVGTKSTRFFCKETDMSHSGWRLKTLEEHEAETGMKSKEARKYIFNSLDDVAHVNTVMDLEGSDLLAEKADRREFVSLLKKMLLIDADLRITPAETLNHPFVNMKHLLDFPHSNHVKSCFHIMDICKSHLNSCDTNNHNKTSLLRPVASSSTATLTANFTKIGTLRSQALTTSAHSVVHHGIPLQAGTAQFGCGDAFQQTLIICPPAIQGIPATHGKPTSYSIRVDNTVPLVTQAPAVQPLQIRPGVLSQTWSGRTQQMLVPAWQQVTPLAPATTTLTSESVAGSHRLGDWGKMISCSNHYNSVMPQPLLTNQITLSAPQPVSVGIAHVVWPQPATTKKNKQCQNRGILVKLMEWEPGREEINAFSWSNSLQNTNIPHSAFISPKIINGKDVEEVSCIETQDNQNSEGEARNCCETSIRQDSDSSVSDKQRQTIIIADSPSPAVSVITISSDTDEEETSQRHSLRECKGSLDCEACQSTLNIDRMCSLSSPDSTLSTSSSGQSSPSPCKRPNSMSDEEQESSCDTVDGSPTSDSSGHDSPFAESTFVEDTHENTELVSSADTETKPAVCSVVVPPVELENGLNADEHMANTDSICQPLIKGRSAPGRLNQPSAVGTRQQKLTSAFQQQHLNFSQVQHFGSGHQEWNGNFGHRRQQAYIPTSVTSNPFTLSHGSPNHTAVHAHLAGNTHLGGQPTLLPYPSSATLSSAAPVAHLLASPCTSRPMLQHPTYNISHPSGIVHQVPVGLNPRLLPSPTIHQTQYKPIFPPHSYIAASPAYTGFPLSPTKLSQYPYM
Sequence of Protein kinase C theta type (Homo sapiens) (Q04759 whole entry, looked up): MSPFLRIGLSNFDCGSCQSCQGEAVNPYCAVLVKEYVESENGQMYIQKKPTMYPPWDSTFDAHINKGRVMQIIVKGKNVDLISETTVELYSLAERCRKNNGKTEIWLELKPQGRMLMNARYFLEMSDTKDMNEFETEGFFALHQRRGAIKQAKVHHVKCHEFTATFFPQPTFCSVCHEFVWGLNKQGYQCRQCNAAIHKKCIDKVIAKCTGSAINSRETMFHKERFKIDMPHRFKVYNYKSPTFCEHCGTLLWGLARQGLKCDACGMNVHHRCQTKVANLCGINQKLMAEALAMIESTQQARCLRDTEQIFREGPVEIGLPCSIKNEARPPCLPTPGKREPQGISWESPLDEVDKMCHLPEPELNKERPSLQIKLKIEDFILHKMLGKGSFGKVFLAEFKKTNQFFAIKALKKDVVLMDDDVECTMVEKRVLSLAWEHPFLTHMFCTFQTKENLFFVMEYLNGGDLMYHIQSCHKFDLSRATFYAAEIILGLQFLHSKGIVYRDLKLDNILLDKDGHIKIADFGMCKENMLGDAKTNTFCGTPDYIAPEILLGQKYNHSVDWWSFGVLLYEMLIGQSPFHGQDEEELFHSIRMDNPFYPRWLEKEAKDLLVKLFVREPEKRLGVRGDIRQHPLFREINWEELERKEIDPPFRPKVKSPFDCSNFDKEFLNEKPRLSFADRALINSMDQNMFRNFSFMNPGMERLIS
Sequence of Insulin-like growth factor 1 receptor (Homo sapiens) (P08069 31-736 limits assumed): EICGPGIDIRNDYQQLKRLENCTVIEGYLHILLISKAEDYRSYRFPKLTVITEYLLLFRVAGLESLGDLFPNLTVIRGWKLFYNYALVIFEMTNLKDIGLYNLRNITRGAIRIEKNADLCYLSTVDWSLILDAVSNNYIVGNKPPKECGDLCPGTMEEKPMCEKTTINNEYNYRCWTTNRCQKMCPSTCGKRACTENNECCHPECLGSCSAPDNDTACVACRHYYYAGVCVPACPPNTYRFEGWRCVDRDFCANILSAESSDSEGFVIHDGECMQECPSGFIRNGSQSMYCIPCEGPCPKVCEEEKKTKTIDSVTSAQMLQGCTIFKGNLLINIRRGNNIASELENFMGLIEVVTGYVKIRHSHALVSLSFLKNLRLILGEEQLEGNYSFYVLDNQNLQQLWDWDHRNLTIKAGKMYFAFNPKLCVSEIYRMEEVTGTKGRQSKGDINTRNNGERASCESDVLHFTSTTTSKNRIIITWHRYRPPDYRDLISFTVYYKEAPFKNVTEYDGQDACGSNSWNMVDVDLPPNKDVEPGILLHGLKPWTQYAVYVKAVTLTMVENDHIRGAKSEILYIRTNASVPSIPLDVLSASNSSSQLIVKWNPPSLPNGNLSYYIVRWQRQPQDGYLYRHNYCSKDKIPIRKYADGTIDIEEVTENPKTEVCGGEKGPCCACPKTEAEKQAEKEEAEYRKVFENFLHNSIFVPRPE
Sequence of Insulin-like growth factor 1 receptor (Homo sapiens) (P08069 741-1367 limits assumed): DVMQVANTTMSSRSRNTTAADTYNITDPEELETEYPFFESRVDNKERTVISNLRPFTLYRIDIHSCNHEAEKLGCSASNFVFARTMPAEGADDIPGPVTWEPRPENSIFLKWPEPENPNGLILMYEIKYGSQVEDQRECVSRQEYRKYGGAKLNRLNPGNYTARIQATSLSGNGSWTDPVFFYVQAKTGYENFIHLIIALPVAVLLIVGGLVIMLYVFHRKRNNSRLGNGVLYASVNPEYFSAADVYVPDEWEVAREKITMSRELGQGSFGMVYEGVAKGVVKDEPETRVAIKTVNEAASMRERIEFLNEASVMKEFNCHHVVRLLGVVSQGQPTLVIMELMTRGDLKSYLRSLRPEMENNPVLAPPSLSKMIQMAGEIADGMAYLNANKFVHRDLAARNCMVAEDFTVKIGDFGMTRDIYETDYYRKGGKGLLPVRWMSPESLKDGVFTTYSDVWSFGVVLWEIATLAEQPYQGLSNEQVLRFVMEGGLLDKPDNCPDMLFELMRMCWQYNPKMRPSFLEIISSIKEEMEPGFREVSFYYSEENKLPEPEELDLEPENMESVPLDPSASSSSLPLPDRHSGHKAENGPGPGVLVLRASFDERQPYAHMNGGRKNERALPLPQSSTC
Sequence of Protein kinase C eta type (Homo sapiens) (P24723 whole entry): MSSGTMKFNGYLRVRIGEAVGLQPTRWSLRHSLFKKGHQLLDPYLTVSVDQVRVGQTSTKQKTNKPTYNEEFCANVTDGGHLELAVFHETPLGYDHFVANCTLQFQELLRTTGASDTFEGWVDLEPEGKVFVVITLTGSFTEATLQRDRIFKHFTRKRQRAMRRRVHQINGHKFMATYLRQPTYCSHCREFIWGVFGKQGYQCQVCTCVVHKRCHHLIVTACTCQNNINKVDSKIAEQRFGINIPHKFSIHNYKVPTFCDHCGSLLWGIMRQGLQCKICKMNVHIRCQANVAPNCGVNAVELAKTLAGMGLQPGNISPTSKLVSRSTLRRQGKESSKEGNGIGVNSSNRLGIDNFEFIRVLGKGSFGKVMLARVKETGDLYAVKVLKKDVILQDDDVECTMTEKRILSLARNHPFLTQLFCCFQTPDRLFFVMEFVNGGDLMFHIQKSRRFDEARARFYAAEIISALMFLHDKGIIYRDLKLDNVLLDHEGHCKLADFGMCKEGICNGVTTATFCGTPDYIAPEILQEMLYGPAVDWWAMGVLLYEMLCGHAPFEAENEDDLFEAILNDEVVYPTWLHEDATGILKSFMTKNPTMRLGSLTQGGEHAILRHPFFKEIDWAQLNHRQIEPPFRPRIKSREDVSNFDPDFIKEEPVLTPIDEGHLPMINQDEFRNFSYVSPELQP
Sequence of Tyrosine-protein kinase HCK (Homo sapiens) (P08631 2-526 limits assumed): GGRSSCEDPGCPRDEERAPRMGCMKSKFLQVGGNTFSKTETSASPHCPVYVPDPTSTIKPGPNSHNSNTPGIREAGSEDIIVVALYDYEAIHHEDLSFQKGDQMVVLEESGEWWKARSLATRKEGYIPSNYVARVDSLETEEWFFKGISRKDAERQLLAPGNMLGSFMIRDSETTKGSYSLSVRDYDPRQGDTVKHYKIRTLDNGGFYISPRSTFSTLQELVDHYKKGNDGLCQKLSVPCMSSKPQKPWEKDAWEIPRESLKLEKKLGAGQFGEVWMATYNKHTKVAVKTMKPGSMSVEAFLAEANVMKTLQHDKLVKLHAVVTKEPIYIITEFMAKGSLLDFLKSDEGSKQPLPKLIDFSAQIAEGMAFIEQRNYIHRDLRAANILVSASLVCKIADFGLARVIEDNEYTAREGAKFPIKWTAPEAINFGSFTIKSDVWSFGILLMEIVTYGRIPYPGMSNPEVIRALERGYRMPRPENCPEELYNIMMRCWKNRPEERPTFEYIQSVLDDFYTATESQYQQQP

For `O=c1c2ccccc2[nH]c(=S)n1CCN1CCC(=C(c2ccc(F)cc2)c2ccc(F)cc2)CC1`, the residual activity turned out to be 88% in [1]; 84% in test [2]; 52% in test [3]; 73% in test [4]; 38% in test [5]; 101% in test [6]. Also, the residual activity was 101% in test [7]; 119% in test [8]; 104% in test [9]; 94% in [10]; 106% in test [11]; 83% in test [12]. For the same molecule, the residual activity is 110% in [13]; 109% in [14]; 109% (inactive) in test [15]; 81% in test [16]; 113% in test [17]; 84% in test [18]. For the same molecule, in [19], the residual activity came to 100%.

Take `O=[N+]([O-])c1ccc(-c2nc(-c3ccc(F)cc3)c(-c3ccncc3)[nH]2)cc1`: the residual activity worked out at 109% in [1]; 86% in [2]; 77% in [3]; 77% in test [4]; 29% in test [5]; 97% in test [6]. For the same molecule, the residual activity in test [7] was 97%; in test [8], 114%; in test [9], 141%; in test [10], 103%; in test [11], 95%; in test [12], 68%. Moreover, the residual activity was 91% in test [13]; 68% in test [14]; 110% (inactive) in test [15]; 109% in test [16]; 64% in test [17]; 52% in [18]. The residual activity came to 100% in [19] and 94% in [20].

`O=C(Nc1cccc(Nc2nccc(Nc3cccc(C(F)(F)F)c3)n2)c1)C1CC1`: the residual activity stood at 103% in test [1]; 71% in [2]; 32% in [3]; 42% in test [4]; 7% in [5]; 78% in [6]. The residual activity in test [7] is 78%; in test [8], 51%; in [9] it was 6%; in test [10], 116%; in test [11], 107%; in [12] it was 84%. Also, the residual activity is 102% in test [13]; 82% in test [14]; 84% (inactive) in test [15]; 77% in test [16]; 101% in [17]; 125% in [18]. Further, the residual activity was 99% in test [19] and 96% in test [20].

On to `COc1cccc(-c2cc(=O)c3ccccc3o2)c1N`, for which the residual activity in test [1] turned out to be 98%; in test [2] it was 118%; in test [3], 81%; in test [4], 88%; in test [5] it was 87%; in [6], 106%. Besides, the residual activity stood at 105% in test [7]; 91% in test [8]; 127% in test [9]; 105% in test [10]; 101% in test [11]; 94% in test [12]. Also, the residual activity in test [13] was 92%; in test [14] it was 97%; in test [15], 114% (inactive); in test [16] it was 108%; in test [17], 85%; in test [18] it was 95%. Further, the figures for the residual activity in test [19] and in test [20] were 110% and 97%, respectively.

For the origin of these results see ChEMBL document CHEMBL2218924, “A broad activity screen in support of a chemogenomic map for kinase signalling research and drug discovery” (Biochem J, 2013).
